From PubChem BioAssay
The list is not random: actives were taken first. Their share in the collection is about 10%.
BAZ2B inh: qHTS Assay for Inhibitors of BAZ2B | Bromodomain adjacent to zinc finger domain protein 2B (Homo sapiens), Q9UIF8 | AlphaScreen BAZ2B-H3K14Ac peptide displacement | Potency, µM (titrated, usually from 114 µM), for inactives: at the highest dose activity change, negative = inhibition, hits mostly inhibitors | hit rate 4.4% among 360,000 | AID 504333, 2011; further: potency means the concentration at half of the fitted maximal effect; on the % scale 0 is the no-effect control and ±100 the full control effect; nearly all actives have a fitted effect of over 60% in size
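AlphaScreen luminescence quantifies BAZ2B engagement of H3K14Ac peptide; the protein and biotinylated peptide are both at 50 nM final, buffer PBS pH 7.4 with 0.01% Tween-20, all steps at room temperature.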
HP1b binding inh: HTS for Inhibitors of HP1-beta Chromodomain Interactions with Methylated Histone Tails; hit rate 0.56% among 390,000; AlphaScreen HP1-beta / biotin-H3K9me3 peptide binding; Potency, µM (doses to about 114 µM), inactives show top-dose activity change, negative = inhibition, most hits filed as inhibitors; Chromobox protein homolog 1 (Homo sapiens), P83916; further: potency means the concentration at half of the fitted maximal effect; nearly all actives have a fitted effect of over 70% in size
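AlphaScreen: HP1-beta (50 nM) preformed 30 min with biotin-H3(1-18)K9me3 peptide (50 nM) in PBS pH 7.4, 0.01% Tween-20. Compound added for 30 min at RT, then streptavidin donor/nickel chelate acceptor beads (10 ug/mL) for 30 min.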
JMJD2A Tudor: qHTS Assay for Inhibitors of JMJD2A-Tudor Domain | Lysine-specific demethylase 4A (Homo sapiens), O75164 | AlphaScreen JMJD2A-Tudor / H3K4me3 peptide binding | Potency, µM (doses to about 114 µM), without a hit: at the highest dose activity change, negative = inhibition, most hits filed as inhibitors | hit rate 4.4% among 390,000 | AID 504339, 2011; further: potency means the concentration at half of the fitted maximal effect; on the % scale 0 is the no-effect control and ±100 the full control effect; nearly all actives have a fitted effect of over 50% in size
CtBP-E1A inh: qHTS Assay for Inhibitors of the CtBP/E1A Interaction; activity change, % (no concentration beside the values); AlphaScreen GST-E1A/His-CtBP binding, 1536-well; hits give low values; AID 651724, 2012; hit rate 0.49% among 340,000; in the data active means activity change below about -65%; inconclusive means mostly about -30% to -63%; further: on the % scale 0 is the no-effect control and ±100 the full control effect
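Steps: dispense buffer (Tris pH 8.0, NaCl 300 mM, TCEP 1 mM, BSA, Tween 20); add 5X protein mix (GST-E1A, His-CtBP, 125 nM each); pin 23 nL compound; 2 h at 37 °C, dark; add 5X beads (50 ug/mL); 1 h; read.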
G9a block: qHTS Assay for Inhibitors of Histone Lysine Methyltransferase G9a | hit rate 8.8% among 350,000 | Potency, µM (titrated, usually from 102 µM), inactives show at the top dose activity, negative = inhibition, hits mostly inhibitors | G9a H3K9 monomethylation, AlphaScreen, 2 h | AID 504332, 2011 | Histone-lysine N-methyltransferase EHMT2 (Homo sapiens), Q96KQ7; further: potency means the concentration at half of the fitted maximal effect; on the % scale 0 is the no-effect control and ±100 the full control effect; nearly all actives have a fitted effect of over 75% in size
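G9a (20 nM) was preincubated 15 min with compound, then reacted 2 h at room temperature with 500 nM biotin-H3K9 peptide and 20 µM SAM. Monomethyl-H3K9 detected by AlphaScreen using anti-H3K9me1 antibody.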
Six1-Eya2 inh: qHTS Assay for Inhibitors of the Six1/Eya2 Interaction | Homeobox protein SIX1 (Homo sapiens) + Protein phosphatase EYA2 (Homo sapiens), … | AlphaScreen GST-Six1/His-Eya2 binding, biochemical; hits give low values | activity change, % (no concentration beside the values) | hit rate 0.56% among 360,000 | AID 651725, 2012; in the data active means activity change below about -65%; inconclusive means mostly about -30% to -63%; further: on the % scale 0 is the no-effect control and ±100 the full control effect
Target sequence (O00167 whole entry, looked up): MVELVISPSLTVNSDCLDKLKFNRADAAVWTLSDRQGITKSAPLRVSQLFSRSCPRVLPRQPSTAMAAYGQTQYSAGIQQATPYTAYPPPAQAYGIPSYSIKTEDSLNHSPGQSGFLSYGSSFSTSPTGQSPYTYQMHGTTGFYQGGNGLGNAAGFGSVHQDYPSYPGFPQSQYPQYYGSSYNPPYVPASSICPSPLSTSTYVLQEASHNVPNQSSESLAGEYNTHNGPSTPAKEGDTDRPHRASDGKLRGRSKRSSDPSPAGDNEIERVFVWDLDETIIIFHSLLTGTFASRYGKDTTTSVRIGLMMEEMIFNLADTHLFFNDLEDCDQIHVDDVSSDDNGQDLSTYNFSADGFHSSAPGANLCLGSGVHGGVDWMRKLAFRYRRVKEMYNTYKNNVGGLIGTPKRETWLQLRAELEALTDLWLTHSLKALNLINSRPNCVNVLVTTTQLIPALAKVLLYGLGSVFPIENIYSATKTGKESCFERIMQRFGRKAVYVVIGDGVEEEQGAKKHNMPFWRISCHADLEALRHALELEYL
Target sequence (Q15475 whole entry, looked up): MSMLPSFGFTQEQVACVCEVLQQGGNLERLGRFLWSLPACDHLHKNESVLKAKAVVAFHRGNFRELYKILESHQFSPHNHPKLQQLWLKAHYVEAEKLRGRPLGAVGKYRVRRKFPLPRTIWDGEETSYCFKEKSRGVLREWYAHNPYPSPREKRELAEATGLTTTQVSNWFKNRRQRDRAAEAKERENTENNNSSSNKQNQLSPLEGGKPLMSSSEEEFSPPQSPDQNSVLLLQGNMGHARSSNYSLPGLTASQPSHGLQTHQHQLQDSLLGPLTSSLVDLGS
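Homogeneous AlphaScreen proximity assay pairing GST-Six1 with His-tagged Eya2 (added as 5X mix: 250 nM and 500 nM) in 50 mM Tris pH 8.0, 300 mM NaCl, 1 mM TCEP. Glutathione donor and nickel acceptor beads; 1 h, 37 °C, dark.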
Starred values were filed as active, the others as inactive; ? = inconclusive; / = no result given; [ ] = another dose, or the depositor's remark. Unless noted, the call rests on the fitted dose curve; in most records, active means well fitted inhibition curve with a large enough effect; inconclusive means small, poorly fitted or top-dose-only effect; inactive means no such curve, though single readings can be large or run the other way.

SMILES	BAZ2B inh	HP1b binding inh	JMJD2A Tudor	CtBP-E1A inh	G9a block	Six1-Eya2 inh
CCn1c2c(c(=O)n3ncc(C(=O)Nc4ccc(OC(F)(F)F)cc4)c13)CN(Cc1ccc(OC)cc1)CC2	-4.5%	22.3%[57 µM]	-11.2%	/	12.6µM*	/
COc1cccc(NC(=O)Cn2c(=O)n(Cc3ccc(C(=O)NCc4ccc5c(c4)OCO5)cc3)c(=O)c3ccccc32)c1	0.9%	33.1%	-5.8%	/	0.2%[59 µM]	/
CCn1c(SC)nnc1-c1nn(-c2ccccc2)ccc1=O	?	?	3.98µM*	17.7	5.01µM*	-2.7
COc1ccc(CCNC(=O)CNCCc2ccc(F)cc2)cc1	79.4µM*	-18.9%	22.4µM*	/	-17.7%	5.7
CC1=C(C)CS(=O)N(S(=O)(=O)c2ccc(Cl)cc2)C1 (centres undefined)	1.7%	63.8%	-11.6%	8.3	2.24µM*	-1.4
COC(=O)[C@@]12C[C@@H](CC(=O)NCc3ccc(OC)c(OC)c3)C(=O)N(Cc3cccc4ccccc34)C1=CCC(C)(C)C2	/	/	/	-11.7	/	-8.5
CCc1nc(N)nc(N)c1-c1ccc(N(C)Cc2ccccc2)c([N+](=O)[O-])c1	/	-37.4%	44.7µM*	-24.0	/	-28.5
O=C(NCc1cccnc1)c1cc(C2CCCCN2C(=O)OCCF)on1 (centres undefined)	/	/	/	4.6	/	2.7
CCCNC(=O)C1(C)CCN(CCOc2ccc(Cl)cc2)C1 (centres undefined)	/	/	/	29.9	/	18.9
Clc1nssc1=Nc1ccccc1	28.2µM*	35.5µM*	79.4µM*	-8.1	2µM*	2.3
Cc1cc(C)c(NC(=S)NC(CO)(CO)CO)c(C)c1	1.9%	16.5%	89.1µM*	0.6	10µM*	8.2
CCN(CC)CCN(C(=O)c1ccc2c(c1)CCCC2)c1nc2ccc(C)cc2s1	-38.9%	-10.0%	?	1.1	?	-17.5
O=C(Nc1nc(-c2ccc3c(c2)OCCO3)cs1)C1CC(=O)N(c2ccc3c(c2)OCCO3)C1 (centres undefined)	/	5.7%	-19.1%	/	/	/
C=CCn1c(SCC(=O)O)nnc1-c1ccc(C(C)(C)C)cc1	-2.2%	53.9%	0.0%	-1.0	31.6µM*	-0.5
C(=N\N1CCN(C2c3ccccc3-c3ccccc32)CC1)/c1cccs1	?	-25.9%	?	-5.8	41.4%[0.501 µM]	-20.0
CN1CCN(C(=O)/C(=C/c2cccs2)NC(=O)c2ccco2)CC1	-18.4%	8.5%	2.8%	5.1	-30.3%	4.0
CCn1c(-c2nn(-c3ccc(C)cc3)ccc2=O)n[nH]c1=S	-38.0%	30.0%	7.94µM*	/	?	-0.2
CCN(CC)CC#CCOC(=O)[C@@](O)(c1ccccc1)C1CCCCC1	/	/	/	/	-31.9%[12.7 µM]	/
O=C(NN=Cc1ccccc1O)c1cccc([N+](=O)[O-])c1	/	22.5%	-32.4%	?	/	?
C=CCN=c1scc(-c2ccco2)n1/N=C/c1ccc(O)c(O)c1O	12.6µM*	14.1µM*	50.1µM*	-77.8*	7.94µM*	-66.5*
O=c1[nH]nc(Cc2ccc(-c3cccc(Cl)c3)o2)c2ccccc12	-0.3%	43.3%	-5.0%	0.2	?	-1.1
COc1ccc(Nc2nc3c(S(=O)(=O)c4ccc(C)cc4)nnn3c3ccsc23)cc1Cl	-20.9%	18.1%	-8.1%	/	-5.1%[59 µM]	/
COc1ccc(-c2cc(=O)[nH]c(=S)[nH]2)cc1	-35.8%	36.9%	-12.6%	1.9	50.1µM*	3.2
Cc1cc(C)n(-c2nc(Nc3ccccc3)nc(-n3nc(C)cc3C)n2)n1	79.4µM*	24.8%	?	?	?	-27.9
CCOC(=O)c1sc(NC(=O)CN2CCN(c3ccc(OC)cc3)CC2)nc1C	35.5µM*	?	56.2µM*	?	39.8µM*	-21.6
SMILES	BAZ2B inh	HP1b binding inh	JMJD2A Tudor	CtBP-E1A inh	G9a block	Six1-Eya2 inh
CCOC(=O)C1CCCN(C(=O)c2ccc(Cl)cc2)C1 (centres undefined)	-10.3%	52.4%	-4.1%	7.4	79.4µM*	-1.0
Cc1cccc(N(C(=O)CS(=O)CC(=O)Nc2ccc3c(c2)OCO3)C(C)C(=O)NC2CCCC2)c1C (centres undefined)	-27.7%	22.9%	-4.8%	/	56.2µM*	-1.2
CCCn1c(=O)[nH]c(=O)c2c1nc(-c1ccc(C#N)cc1)n2CCOC	0.6%	-1.3%	-12.4%	3.4	?	6.3
CCOc1cc2[nH]c(=S)n(Cc3ccc(C(=O)NCCCOC)cc3)c(=O)c2cc1OCC	-2.9%	55.8%	-2.8%	2.4	12.7%	2.6
O=C(NCCc1csc2nc(-c3ccccc3F)nn12)C(=O)Nc1cc(F)ccc1F	-1.7%	23.7%[57 µM]	5.4%	/	1.5%[59 µM]	/
CCCCCCN(CCCCCC)C(=O)Cc1c(-c2ccc(Cl)cc2)[nH]c2ccc(Cl)cc12	/	/	/	/	26.8%[59 µM]	/
O=C(N/C(=C/c1ccc(Br)cc1)C(=O)N1CCCC1=O)c1ccco1	8.4%	2.2%	-9.4%	-93.3*	29.5%[12.7 µM]	-10.4
COc1cc2ncc3c(-c4ccccc4)nn(-c4ccc(C)cc4)c3c2cc1OC	-31.6%	1.3%	-30.1%	/	4.8%[12.7 µM]	/
CC1=C(c2ccccc2)[N+](=O)C2(CCCC2)N1[O-]	1.9%	13.2%	-11.4%	-7.3	-23.0%[59 µM]	6.2
c1ccc(C[C@H]2CNCCN2CC2(c3ccccc3)CC2)cc1	1.6%	32.0%	-19.0%	/	-6.9%[2.33 µM]	5.2
NS(=O)(=O)c1ccc(NC(=S)NCCc2ccccc2)cc1	-24.5%	-24.6%	-26.8%	/	11.2µM*	11.4
c1ccc(Nc2ncnc3sccc23)cc1	0.7%	8.7%	-5.0%	-11.5	-8.6%	7.7
CCOc1ccccc1C(=O)N/N=C/c1coc2ccc(C)cc2c1=O	-14.9%	69.9%	-31.5%	2.6	/	-7.4
NC(CS(=O)O)C(=O)O (centres undefined)	/	23.4%	35.5µM*	5.4	/	0.8
CC(=O)Nc1ccc(NC(=O)Cc2sc(-c3cccnc3)nc2-c2ccc(C)cc2)cc1	-16.1%	29.5%	-9.7%	0.9	44.7µM*	-5.8
CSCC[C@H](NC(=O)[C@@H]1Cc2ccccc2CN1)C(=O)NC(C)c1ccccc1 (some centres undefined)	-28.4%	21.0%	?	1.9	22.4µM*	0.9
COc1cc2c(cc1NC(=O)c1ccccc1C)n(C)c(=O)n2C	50.1µM*	15.1%	-22.3%	/	-9.9%[59 µM]	/
O=C(CSc1ncccn1)NNC(=O)c1ccccc1	/	15.2%	-12.8%	-8.5	/	-1.5
